Measured values as given in the supplement of paper PMC10849652.
The full data set covers some 7,900 targets. This sample favours those with a hit. About 0.6% of all pairs of compound and target were hits.

Tests used:
Experiment in all cases: log2 fold change, soluble protein after heating vs DMSO (PISA); higher = thermal stabilisation; K562 cells, 10 uM, 30 min; active = over 0.2 and 3.5 SD of the protein, either way, in both replicates (recomputed)
[1] = compound: NC(=O)Nc1cc(-c2cccc(F)c2)sc1C(=O)N[C@H]1CCCNC1
Outline: (§1)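 K562 cells at 2×10^6 cells/mL were treated with 10 μM compound for 30 min. Aliquots were heated for 3 min across 48°C-58°C, pooled, and extracted in PBS with 0.5% NP-40 at 4°C; soluble protein was the supernatant after 21,000xg for 90 min. Soluble protein was quantified by TMTpro 16plex LC-MS/MS with channel sums equalised, and reported as log2 fold change in thermal stability against DMSO controls, with values from duplicates.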

[2] = compound: NC(=O)c1cnc(N[C@@H]2CCCC[C@@H]2N)nc1Nc1cccc(-n2nccn2)c1
Outline: as §1

[3] = compound: NC1(c2ccc(-c3nc4ccn5c(=O)[nH]nc5c4cc3-c3ccccc3)cc2)CCC1
Outline: as §1

[4] = compound: NCC(=O)Nc1ccc(-n2nc(C(F)(F)F)cc2-c2ccc3c(ccc4ccccc43)c2)cc1
Outline: as §1

[5] = compound: Nc1ccccc1NC(=O)c1ccc(CNC(=O)OCc2cccnc2)cc1 [entinostat]
Outline: as §1

[6] = compound: O=C(CCCCCCC(=O)Nc1ccccc1)NO [vorinostat]
Outline: as §1

[7] = compound: O=C(CCCCCCNC(=O)c1cnc(N(c2ccccc2)c2ccccc2Cl)nc1)NO [citarinostat]
Outline: as §1

[8] = compound: O=C(O)c1ccc2c(c1)nc(Nc1cccc(Cl)c1)c1ccncc12 [silmitasertib]
Outline: as §1

[9] = compound: O=C1NC(=O)C(c2cnc3ccccn23)=C1c1cn2c3c(cc(F)cc13)CN(C(=O)N1CCCCC1)CC2
Outline: as §1

[10] = compound: c1cc(OCCN2CCCCC2)cc(-c2n[nH]c3ccc(-c4nnc[nH]4)cc23)c1
Outline: as §1

[11] = compound: c1cn2cc(-c3ccc4cn[nH]c4c3)nc(Nc3ccc(N4CCOCC4)cc3)c2n1 [entospletinib]
Outline: as §1

Measured: log2 fold change

ACADM isoform 2 (UniProt P11310)
Chain of UniProt P11310 (P11310 whole entry, looked up): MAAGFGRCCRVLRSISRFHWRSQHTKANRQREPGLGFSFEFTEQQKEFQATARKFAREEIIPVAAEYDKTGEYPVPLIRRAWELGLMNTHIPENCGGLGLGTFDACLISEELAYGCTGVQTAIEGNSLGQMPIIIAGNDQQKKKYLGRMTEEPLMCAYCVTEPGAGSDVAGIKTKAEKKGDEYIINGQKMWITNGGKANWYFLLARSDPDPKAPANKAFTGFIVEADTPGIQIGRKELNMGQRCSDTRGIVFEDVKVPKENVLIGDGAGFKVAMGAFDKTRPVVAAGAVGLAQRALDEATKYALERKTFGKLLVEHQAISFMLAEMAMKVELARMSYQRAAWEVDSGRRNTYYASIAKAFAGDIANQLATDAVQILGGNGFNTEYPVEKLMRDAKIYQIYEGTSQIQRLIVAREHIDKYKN
inactive: [1] -0.044 | [2] 0.01 | [3] -0.024 | [4] 0.029 | [5] -0.019 | [6] -0.007 | [7] 0.037 | [8] -0.032 | [9] -0.101 | [10] 0.009 | [11] -0.001

ACVR1 (UniProt Q04771)
Chain of UniProt Q04771 (Q04771 whole entry, looked up): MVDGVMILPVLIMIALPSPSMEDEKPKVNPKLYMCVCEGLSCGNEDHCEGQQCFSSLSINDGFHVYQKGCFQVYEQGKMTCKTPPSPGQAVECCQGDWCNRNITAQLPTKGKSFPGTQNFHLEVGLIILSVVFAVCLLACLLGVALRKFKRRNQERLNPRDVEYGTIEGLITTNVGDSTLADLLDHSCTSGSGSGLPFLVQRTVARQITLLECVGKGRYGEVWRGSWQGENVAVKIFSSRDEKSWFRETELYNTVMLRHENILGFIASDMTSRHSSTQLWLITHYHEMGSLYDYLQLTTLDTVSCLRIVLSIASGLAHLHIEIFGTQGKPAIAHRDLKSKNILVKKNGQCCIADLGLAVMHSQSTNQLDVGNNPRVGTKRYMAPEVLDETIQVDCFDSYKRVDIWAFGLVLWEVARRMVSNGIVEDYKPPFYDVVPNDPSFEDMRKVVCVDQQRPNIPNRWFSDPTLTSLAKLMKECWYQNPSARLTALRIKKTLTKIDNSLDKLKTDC
inactive: [1] 0.044 | [2] 0.074 | [3] 0 | [4] 0.089 | [5] 0.137 | [6] -0.255 | [7] 0.07 | [8] 0.046 | [9] -0.069 | [10] 0.027 | [11] -0.053

BAIAP2 (UniProt Q9UQB8)
active: [1] -0.229
inactive: [2] -0.083 | [3] -0.086 | [4] -0.014 | [5] 0.019 | [6] 0.082 | [7] 0.031 | [8] -0.016 | [9] 0.04 | [10] -0.034 | [11] -0.012

ANXA5 (UniProt P08758)
Chain of UniProt P08758 (P08758 whole entry, looked up): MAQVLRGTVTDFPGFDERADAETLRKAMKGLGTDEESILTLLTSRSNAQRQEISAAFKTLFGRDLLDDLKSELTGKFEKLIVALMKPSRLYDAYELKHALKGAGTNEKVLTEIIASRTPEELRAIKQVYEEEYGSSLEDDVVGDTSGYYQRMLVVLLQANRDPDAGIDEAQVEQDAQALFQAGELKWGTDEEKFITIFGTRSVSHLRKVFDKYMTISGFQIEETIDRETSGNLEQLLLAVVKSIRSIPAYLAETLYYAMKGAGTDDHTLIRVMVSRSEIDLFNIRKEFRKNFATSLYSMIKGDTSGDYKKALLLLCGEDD
inactive: [1] -0.021 | [2] -0.044 | [3] -0.139 | [4] -0.031 | [5] 0.055 | [6] 0.027 | [7] 0.115 | [8] 0 | [9] -0.045 | [10] -0.008 | [11] 0.016

AP2B1 isoform 2 (UniProt P63010)
Chain of UniProt P63010 (P63010 whole entry, looked up): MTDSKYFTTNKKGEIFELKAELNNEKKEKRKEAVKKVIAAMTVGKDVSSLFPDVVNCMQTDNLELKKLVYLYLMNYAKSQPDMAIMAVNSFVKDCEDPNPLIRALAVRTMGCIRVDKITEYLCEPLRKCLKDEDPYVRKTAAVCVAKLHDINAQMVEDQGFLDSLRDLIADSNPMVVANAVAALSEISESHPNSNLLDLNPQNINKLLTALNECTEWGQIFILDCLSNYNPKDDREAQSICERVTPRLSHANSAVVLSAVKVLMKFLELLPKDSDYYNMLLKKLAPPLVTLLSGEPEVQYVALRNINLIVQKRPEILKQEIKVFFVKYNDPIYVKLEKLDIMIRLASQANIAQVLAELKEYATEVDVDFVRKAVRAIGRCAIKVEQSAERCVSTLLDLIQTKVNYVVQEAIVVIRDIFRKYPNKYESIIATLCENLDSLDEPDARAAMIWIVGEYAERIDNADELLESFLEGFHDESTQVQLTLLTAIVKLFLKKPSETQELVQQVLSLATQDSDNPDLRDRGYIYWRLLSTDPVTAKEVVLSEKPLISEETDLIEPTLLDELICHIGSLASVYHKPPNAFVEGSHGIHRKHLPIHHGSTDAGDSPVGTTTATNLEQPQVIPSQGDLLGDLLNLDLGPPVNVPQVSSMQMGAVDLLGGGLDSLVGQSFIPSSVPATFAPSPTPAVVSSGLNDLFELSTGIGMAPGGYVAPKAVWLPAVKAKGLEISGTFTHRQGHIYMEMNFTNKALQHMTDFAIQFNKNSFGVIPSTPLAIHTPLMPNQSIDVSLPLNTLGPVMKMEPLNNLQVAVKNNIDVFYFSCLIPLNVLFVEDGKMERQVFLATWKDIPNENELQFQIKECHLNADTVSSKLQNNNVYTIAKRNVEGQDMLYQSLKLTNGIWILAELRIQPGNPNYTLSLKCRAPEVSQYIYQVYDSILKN
active: [1] -0.225
inactive: [2] 0.01 | [3] 0.037 | [4] 0.002 | [5] 0 | [6] 0.01 | [7] 0.019 | [8] 0.02 | [9] -0.202 | [10] -0.182 | [11] 0.032

ARF4 (UniProt P18085)
inactive: [1] -0.011 | [2] 0.025 | [3] -0.082 | [4] -0.06 | [5] -0.002 | [6] -0.024 | [7] 0.041 | [8] -0.017 | [9] -0.069 | [10] -0.004 | [11] -0.088

ADD1 isoform 3 (UniProt P35611)
inactive: [1] 0.03 | [2] -0.016 | [3] 0.034 | [4] -0.02 | [5] -0.071 | [6] 0.01 | [7] 0.034 | [8] -0.01 | [9] -0.06 | [10] 0.01 | [11] 0.007

ABITRAM (UniProt Q9NX38)
Chain of UniProt Q9NX38 (Q9NX38 whole entry, looked up): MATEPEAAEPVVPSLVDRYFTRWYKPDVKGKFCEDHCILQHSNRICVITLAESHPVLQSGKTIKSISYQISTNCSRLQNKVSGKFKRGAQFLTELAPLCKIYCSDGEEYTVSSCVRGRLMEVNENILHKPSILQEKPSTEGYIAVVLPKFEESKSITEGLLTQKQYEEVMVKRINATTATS
inactive: [1] -0.018 | [2] -0.12 | [3] -0.194 | [4] 0.008 | [5] 0.008 | [6] -0.089 | [7] 0.046 | [8] 0.094 | [9] -0.015 | [10] -0.006 | [11] -0.052

ATP12A isoform 2 (UniProt P54707)
inactive: [1] -0.115 | [2] 0.049 | [3] 0.075 | [4] 0.003 | [5] -0.072 | [6] -0.035 | [7] -0.033 | [8] -0.033 | [9] -0.032 | [10] -0.037 | [11] -0.003

ASB6 (UniProt Q9NWX5)
inactive: [1] 0.076 | [2] 0.161 | [3] -0.216 | [4] -0.032 | [5] -0.12 | [6] -0.075 | [7] 0.106 | [8] -0.006 | [9] 0.059 | [10] 0.07 | [11] -0.065

ACAD9 (UniProt Q9H845)
inactive: [1] -0.009 | [2] -0.051 | [3] -0.036 | [4] -0.012 | [5] -0.021 | [6] 0.033 | [7] 0.035 | [8] 0.021 | [9] -0.016 | [10] 0.007 | [11] 0.02

ATP5IF1 (UniProt Q9UII2)
Chain of UniProt Q9UII2 (Q9UII2 whole entry, looked up): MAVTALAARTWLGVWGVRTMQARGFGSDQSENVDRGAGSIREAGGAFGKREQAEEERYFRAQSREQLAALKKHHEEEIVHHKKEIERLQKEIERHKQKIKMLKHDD
inactive: [1] -0.039 | [2] -0.01 | [3] -0.02 | [4] 0.086 | [5] -0.021 | [6] -0.07 | [7] -0.124 | [8] -0.044 | [9] -0.092 | [10] 0.092 | [11] 0.057

AK6 (UniProt Q9Y3D8)
Chain of UniProt Q9Y3D8 (Q9Y3D8 whole entry, looked up): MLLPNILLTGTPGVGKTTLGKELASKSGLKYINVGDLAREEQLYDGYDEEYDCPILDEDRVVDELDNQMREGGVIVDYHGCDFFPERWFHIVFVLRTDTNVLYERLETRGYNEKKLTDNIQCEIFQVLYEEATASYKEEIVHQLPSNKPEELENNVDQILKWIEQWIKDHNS
inactive: [1] -0.034 | [2] -0.072 | [3] -0.043 | [4] -0.138 | [5] 0.145 | [6] 0.074 | [7] 0.103 | [8] 0.058 | [9] -0.051 | [10] -0.009 | [11] -0.048

ATP6V0A1 isoform 3 (UniProt Q93050)
Chain of UniProt Q93050 (Q93050 whole entry, looked up): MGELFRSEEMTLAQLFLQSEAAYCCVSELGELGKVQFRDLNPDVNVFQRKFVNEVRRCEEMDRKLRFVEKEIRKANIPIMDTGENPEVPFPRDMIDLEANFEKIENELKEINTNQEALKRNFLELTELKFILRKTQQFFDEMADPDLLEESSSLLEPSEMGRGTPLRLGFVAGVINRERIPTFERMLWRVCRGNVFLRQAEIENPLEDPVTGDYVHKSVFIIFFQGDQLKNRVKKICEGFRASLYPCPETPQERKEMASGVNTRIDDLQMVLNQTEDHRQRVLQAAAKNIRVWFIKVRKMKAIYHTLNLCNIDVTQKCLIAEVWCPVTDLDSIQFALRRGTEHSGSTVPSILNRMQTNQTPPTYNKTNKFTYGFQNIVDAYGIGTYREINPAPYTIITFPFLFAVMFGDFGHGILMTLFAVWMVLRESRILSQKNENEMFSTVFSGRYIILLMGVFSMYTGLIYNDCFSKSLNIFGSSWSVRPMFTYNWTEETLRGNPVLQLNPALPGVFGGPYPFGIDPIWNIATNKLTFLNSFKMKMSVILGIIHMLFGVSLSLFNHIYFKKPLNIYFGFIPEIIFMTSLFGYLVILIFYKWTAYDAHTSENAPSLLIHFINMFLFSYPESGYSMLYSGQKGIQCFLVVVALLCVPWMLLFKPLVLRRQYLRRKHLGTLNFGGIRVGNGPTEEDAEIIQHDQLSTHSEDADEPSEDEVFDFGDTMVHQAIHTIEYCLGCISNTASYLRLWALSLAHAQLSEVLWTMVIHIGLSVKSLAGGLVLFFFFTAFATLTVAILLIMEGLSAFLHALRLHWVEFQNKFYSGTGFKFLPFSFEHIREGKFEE
inactive: [1] -0.051 | [2] -0.207 | [3] -0.184 | [4] 0.008 | [5] 0.083 | [6] 0.062 | [7] 0.109 | [8] 0.102 | [9] 0.019 | [10] -0.112 | [11] 0.079

APLP2 (UniProt Q06481)
Chain of UniProt Q06481 (Q06481 whole entry, looked up): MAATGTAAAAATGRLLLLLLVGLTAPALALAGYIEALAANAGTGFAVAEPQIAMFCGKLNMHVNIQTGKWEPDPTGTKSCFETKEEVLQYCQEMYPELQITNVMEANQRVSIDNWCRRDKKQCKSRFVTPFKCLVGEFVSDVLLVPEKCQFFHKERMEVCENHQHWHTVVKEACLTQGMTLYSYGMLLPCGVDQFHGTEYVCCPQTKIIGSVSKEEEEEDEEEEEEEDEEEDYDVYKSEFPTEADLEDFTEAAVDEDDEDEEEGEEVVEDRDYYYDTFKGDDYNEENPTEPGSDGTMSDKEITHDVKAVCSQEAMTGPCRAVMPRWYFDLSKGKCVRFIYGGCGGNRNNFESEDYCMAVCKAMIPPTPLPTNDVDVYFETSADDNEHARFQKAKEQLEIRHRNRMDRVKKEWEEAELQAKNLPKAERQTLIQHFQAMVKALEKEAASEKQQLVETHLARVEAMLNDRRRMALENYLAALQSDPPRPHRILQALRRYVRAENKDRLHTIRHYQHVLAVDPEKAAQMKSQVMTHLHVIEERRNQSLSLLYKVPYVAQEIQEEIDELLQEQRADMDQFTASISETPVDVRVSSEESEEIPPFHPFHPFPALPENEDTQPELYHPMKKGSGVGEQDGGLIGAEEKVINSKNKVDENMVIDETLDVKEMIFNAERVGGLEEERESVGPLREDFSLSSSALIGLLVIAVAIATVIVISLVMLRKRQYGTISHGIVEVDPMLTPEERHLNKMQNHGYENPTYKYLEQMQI
inactive: [1] -0.13 | [2] -0.021 | [3] 0.036 | [4] 0.054 | [5] -0.063 | [6] -0.035 | [7] 0.02 | [8] 0 | [9] 0.074 | [10] 0.046 | [11] -0.009

AIFM2 (UniProt Q9BRQ8)
inactive: [1] 0.016 | [2] -0.019 | [3] 0.034 | [4] -0.02 | [5] -0.01 | [6] -0.053 | [7] 0.046 | [8] 0.03 | [9] 0.047 | [10] -0.034 | [11] 0.01

ATP13A2 (UniProt Q9NQ11)
active: [3] -0.336
inactive: [1] 0.032 | [2] 0.01 | [4] 0.064 | [5] -0.005 | [6] 0.005 | [7] -0.054 | [8] 0.026 | [9] -0.052 | [10] -0.025 | [11] -0.115

ATP6AP1 (UniProt Q15904)
inactive: [1] -0.033 | [2] -0.208 | [3] -0.149 | [4] -0.04 | [5] 0.025 | [6] 0.063 | [7] 0.035 | [8] 0.043 | [9] -0.005 | [10] -0.087 | [11] -0.012

ACAP2 (UniProt Q15057)
inactive: [1] -0.016 | [2] -0.075 | [3] 0.026 | [4] -0.035 | [5] 0.005 | [6] 0 | [7] 0.029 | [8] -0.007 | [9] -0.078 | [10] 0.045 | [11] -0.073

ADD3 (UniProt Q9UEY8)
Chain of UniProt Q9UEY8 (Q9UEY8 whole entry, looked up): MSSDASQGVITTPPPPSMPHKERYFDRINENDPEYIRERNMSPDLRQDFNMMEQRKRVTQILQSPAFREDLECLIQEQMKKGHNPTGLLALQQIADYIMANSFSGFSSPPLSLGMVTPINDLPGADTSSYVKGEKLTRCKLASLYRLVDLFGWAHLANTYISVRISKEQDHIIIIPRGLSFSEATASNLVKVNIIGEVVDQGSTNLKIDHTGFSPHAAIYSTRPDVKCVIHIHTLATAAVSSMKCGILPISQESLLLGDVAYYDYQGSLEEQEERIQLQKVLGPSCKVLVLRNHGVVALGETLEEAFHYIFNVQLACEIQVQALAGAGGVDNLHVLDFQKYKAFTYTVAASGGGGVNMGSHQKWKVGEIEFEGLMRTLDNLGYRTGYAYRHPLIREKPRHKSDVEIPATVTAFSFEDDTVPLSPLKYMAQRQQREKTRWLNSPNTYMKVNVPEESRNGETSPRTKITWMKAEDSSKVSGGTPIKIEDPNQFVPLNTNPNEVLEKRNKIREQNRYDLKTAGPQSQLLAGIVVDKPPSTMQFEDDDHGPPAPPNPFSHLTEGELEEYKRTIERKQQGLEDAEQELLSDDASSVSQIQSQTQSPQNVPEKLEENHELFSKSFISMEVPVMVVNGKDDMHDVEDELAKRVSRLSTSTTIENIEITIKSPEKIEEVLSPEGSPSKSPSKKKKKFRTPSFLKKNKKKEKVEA
inactive: [1] 0.03 | [2] -0.014 | [3] 0.047 | [4] -0.001 | [5] -0.051 | [6] -0.01 | [7] -0.015 | [8] 0.001 | [9] -0.037 | [10] -0.024 | [11] 0.046
